# From the supplement of paper PMC8728848
# The entries come from a sample that favours the strongest signals as a whole.
# How the values were obtained:
# Experiment in all cases: glycan array binding signal (z-score within array); higher = stronger binding
# Conditions in all cases: glycan notation: IUPAC condensed, linker removed
# [1] = molecular target: Fuc(a1-2)Gal(b1-3)GalNAc(b1-3)Gal(a1-4)Gal(b1-4)Glc
# Method in brief: (§1)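 The binding signal is a Z-score computed within each array. Data were drawn from 3228 arrays in the Consortium for Functional Glycomics database, restricted to those with a known protein sequence. Scores were averaged over arrays of the same protein sequence at different concentrations or buffers, and over linkers, and negative values can be taken as non-binding.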
# [2] = molecular target: Fuc(a1-2)Gal(b1-3)[Fuc(a1-4)]GlcNAc(b1-3)[Gal(b1-4)GlcNAc(b1-6)]Gal(b1-4)Glc
# Method in brief: as §1
# [3] = molecular target: Fuc(a1-2)Gal(b1-4)[Fuc(a1-3)]GlcNAc(b1-3)GalNAc
# Method in brief: as §1
# [4] = molecular target: Fuc(a1-2)Gal6S(b1-4)Glc6S
# Method in brief: as §1
# [5] = molecular target: Fuc(a1-2)[Gal(a1-3)]Gal(b1-4)GlcNAc(b1-2)Man
# Method in brief: as §1
# [6] = molecular target: Fuc(a1-2)[Gal(a1-3)]Gal(b1-4)GlcNAc(b1-6)GalNAc
# Method in brief: as §1
# [7] = molecular target: Fuc(a1-2)[Gal(a1-3)]Gal(b1-4)[Fuc(a1-3)]GlcNAc(b1-3)GalNAc
# Method in brief: as §1
# [8] = molecular target: Fuc(a1-3)[GalNAc(b1-4)]GlcNAc
# Method in brief: as §1
# [9] = molecular target: Gal(a1-3)Gal(b1-4)GlcNAc(b1-2)Man
# Method in brief: as §1
# [10] = molecular target: Gal(a1-3)Gal(b1-4)[Fuc(a1-3)]GlcNAc(b1-2)Man(a1-3)[Gal(a1-3)Gal(b1-4)[Fuc(a1-3)]GlcNAc(b1-2)Man(a1-6)]Man(b1-4)GlcNAc(b1-4)GlcNAc
# Method in brief: as §1
# [11] = molecular target: Gal(b1-3)GlcNAc(a1-6)Gal(b1-4)GlcNAc
# Method in brief: as §1
# [12] = molecular target: Gal(b1-3)GlcNAc(b1-6)GalNAc
# Method in brief: as §1
# [13] = molecular target: Gal(b1-3)[Fuc(a1-4)]GlcNAc
# Method in brief: as §1
# [14] = molecular target: Gal(b1-4)GlcNAc(b1-3)Gal(b1-4)GlcNAc(b1-2)Man(a1-3)[Gal(b1-4)GlcNAc(b1-3)Gal(b1-4)GlcNAc(b1-2)Man(a1-6)]Man(b1-4)GlcNAc(b1-4)GlcNAc
# Method in brief: as §1
# [15] = molecular target: Gal(b1-4)GlcNAc(b1-3)Gal(b1-4)GlcNAc(b1-2)[Gal(b1-4)GlcNAc(b1-3)Gal(b1-4)GlcNAc(b1-6)]Man(a1-6)[Gal(b1-4)GlcNAc(b1-3)Gal(b1-4)GlcNAc(b1-2)Man(a1-3)]Man(b1-4)GlcNAc(b1-4)[Fuc(a1-6)]GlcNAc
# Method in brief: as §1
# [16] = molecular target: Gal(b1-4)GlcNAc(b1-3)Gal(b1-4)GlcNAc(b1-3)Gal(b1-4)GlcNAc(b1-2)Man(a1-3)[Gal(b1-4)GlcNAc(b1-3)Gal(b1-4)GlcNAc(b1-3)Gal(b1-4)GlcNAc(b1-2)Man(a1-6)]Man(b1-4)GlcNAc(b1-4)GlcNAc
# Method in brief: as §1
# [17] = molecular target: Gal(b1-4)GlcNAc(b1-3)Gal(b1-4)GlcNAc(b1-3)Gal(b1-4)GlcNAc(b1-2)[Gal(b1-4)GlcNAc(b1-3)Gal(b1-4)GlcNAc(b1-3)Gal(b1-4)GlcNAc(b1-6)]Man(a1-6)[Gal(b1-4)GlcNAc(b1-3)Gal(b1-4)GlcNAc(b1-3)Gal(b1-4)GlcNAc(b1-2)Man(a1-3)]Man(b1-4)GlcNAc(b1-4)[Fuc(a1-6)]GlcNAc
# Method in brief: as §1
# [18] = molecular target: Gal(b1-4)GlcNAc(b1-3)Gal(b1-4)GlcNAc(b1-3)[Gal(b1-4)GlcNAc(b1-3)Gal(b1-4)GlcNAc(b1-6)]GalNAc
# Method in brief: as §1
# [19] = molecular target: Gal(b1-4)GlcNAc(b1-3)Gal(b1-4)GlcNAc(b1-6)[Gal(b1-3)]GalNAc
# Method in brief: as §1
# [20] = molecular target: Gal(b1-4)GlcNAc(b1-3)[Gal(b1-4)GlcNAc(b1-6)]GalNAc
# Method in brief: as §1
# [21] = molecular target: Gal(b1-4)GlcNAc(b1-6)Gal(b1-4)GlcNAc(b1-6)GalNAc
# Method in brief: as §1
# GalNAc(a1-3)GalNAc = molecular target: GalNAc(a1-3)GalNAc
# Method in brief: as §1
# GalNAc(b1-3)Gal = molecular target: GalNAc(b1-3)Gal
# Method in brief: as §1
# GalNAc3S(b1-4)GlcNAc3S = molecular target: GalNAc3S(b1-4)GlcNAc3S
# Method in brief: as §1
# Glc(a1-4)Glc = molecular target: Glc(a1-4)Glc
# Method in brief: as §1
# [22] = molecular target: GlcNAc(b1-3)Gal(b1-4)GlcNAc(b1-3)Gal(b1-4)GlcNAc(b1-2)Man(a1-3)[GlcNAc(b1-3)Gal(b1-4)GlcNAc(b1-3)Gal(b1-4)GlcNAc(b1-2)Man(a1-6)]Man(b1-4)GlcNAc(b1-4)GlcNAc
# Method in brief: as §1
# [23] = molecular target: GlcNAc(b1-3)Gal(b1-4)GlcNAc(b1-3)Gal(b1-4)GlcNAc(b1-2)[GlcNAc(b1-3)Gal(b1-4)GlcNAc(b1-3)Gal(b1-4)GlcNAc(b1-6)]Man(a1-6)[GlcNAc(b1-3)Gal(b1-4)GlcNAc(b1-3)Gal(b1-4)GlcNAc(b1-2)Man(a1-3)]Man(b1-4)GlcNAc(b1-4)[Fuc(a1-6)]GlcNAc
# Method in brief: as §1
# [24] = molecular target: GlcNAc(b1-3)Gal(b1-4)GlcNAc(b1-3)Gal(b1-4)GlcNAc(b1-3)Gal(b1-4)GlcNAc(b1-3)Gal(b1-4)GlcNAc(b1-2)Man(a1-3)[GlcNAc(b1-3)Gal(b1-4)GlcNAc(b1-3)Gal(b1-4)GlcNAc(b1-3)Gal(b1-4)GlcNAc(b1-3)Gal(b1-4)GlcNAc(b1-2)Man(a1-6)]Man(b1-4)GlcNAc(b1-4)[Fuc(a1-6)]GlcNAc
# Method in brief: as §1
# [25] = molecular target: GlcNAc(b1-3)Gal(b1-4)GlcNAc(b1-6)[Gal(b1-3)]GalNAc
# Method in brief: as §1
# GlcNAc(b1-3)GalNAc = molecular target: GlcNAc(b1-3)GalNAc
# Method in brief: as §1
# [26] = molecular target: GlcNAc(b1-3)[GlcNAc(b1-6)]GlcNAc(b1-4)GlcNAc
# Method in brief: as §1
# [27] = molecular target: GlcNAc(b1-4)[GlcNAc(b1-6)]GalNAc
# Method in brief: as §1
# [28] = molecular target: GlcNAc6S(b1-3)Gal(b1-4)GlcNAc
# Method in brief: as §1
# Man(a1-2)Man(a1-3)Man = molecular target: Man(a1-2)Man(a1-3)Man
# Method in brief: as §1
# [29] = molecular target: Man(a1-2)Man(a1-3)[Man(a1-2)Man(a1-6)]Man(a1-6)[Man(a1-2)Man(a1-2)Man(a1-3)]Man
# Method in brief: as §1
# [30] = molecular target: Man(a1-3)[Man(a1-6)]Man(a1-6)[Man(a1-2)Man(a1-3)]Man(b1-4)GlcNAc(b1-4)GlcNAc
# Method in brief: as §1
# [31] = molecular target: Man(a1-3)[Man(a1-6)]Man(a1-6)[Man(a1-3)]Man(b1-4)GlcNAc(b1-4)GlcNAc
# Method in brief: as §1
# [32] = molecular target: Neu5Ac(a2-3)Gal(b1-3)GlcNAc
# Method in brief: as §1
# [33] = molecular target: Neu5Ac(a2-3)Gal(b1-4)GlcNAc(b1-3)Gal(b1-4)GlcNAc(b1-3)Gal(b1-4)GlcNAc(b1-2)Man(a1-3)[Neu5Ac(a2-3)Gal(b1-4)GlcNAc(b1-3)Gal(b1-4)GlcNAc(b1-3)Gal(b1-4)GlcNAc(b1-2)Man(a1-6)]GalNAc
# Method in brief: as §1
# [34] = molecular target: Neu5Ac(a2-3)Gal(b1-4)GlcNAc(b1-3)Gal(b1-4)GlcNAc(b1-3)GalNAc
# Method in brief: as §1
# [35] = molecular target: Neu5Ac(a2-3)Gal(b1-4)[Fuc(a1-3)]GlcNAc(b1-3)GalNAc
# Method in brief: as §1
# Neu5Ac(a2-6)Gal = molecular target: Neu5Ac(a2-6)Gal
# Method in brief: as §1
# [36] = molecular target: Neu5Ac(a2-6)Gal(b1-4)GlcNAc(b1-3)Gal(b1-4)GlcNAc(b1-3)Gal(b1-4)GlcNAc
# Method in brief: as §1
# [37] = molecular target: Neu5Ac(a2-6)Gal(b1-4)GlcNAc(b1-3)Gal(b1-4)GlcNAc(b1-3)Gal(b1-4)GlcNAc(b1-2)Man(a1-3)[Neu5Ac(a2-6)Gal(b1-4)GlcNAc(b1-3)Gal(b1-4)GlcNAc(b1-3)Gal(b1-4)GlcNAc(b1-2)Man(a1-6)]GalNAc
# Method in brief: as §1
# [38] = molecular target: Neu5Ac(a2-6)Gal(b1-4)GlcNAc(b1-3)Gal(b1-4)GlcNAc(b1-6)[Gal(b1-3)]GalNAc
# Method in brief: as §1
# [39] = molecular target: Neu5Ac(a2-8)Neu5Ac(a2-3)Gal(b1-3)GalNAc(b1-4)[Neu5Ac(a2-8)Neu5Ac(a2-3)]Gal(b1-4)Glc
# Method in brief: as §1
# [40] = molecular target: Neu5Ac(a2-8)Neu5Ac(a2-8)Neu5Ac(a2-3)[Gal(b1-3)GalNAc(b1-4)]Gal(b1-4)Glc
# Method in brief: as §1
# [41] = molecular target: Neu5Ac(b2-6)Gal(b1-4)GlcNAc
# Method in brief: as §1
# [42] = molecular target: Neu5Gc(a2-3)Gal(b1-4)GlcNAc
# Method in brief: as §1
binder,measurement,setting,value
"ECA (Erythrina cristagalli), P83410 (protein) VETISFSFSEFEPGNDNLTLQGAALITQSGVLQLTKINQNGMPAWDSTGRTLYTKPVHMWDSTTGTVASFETRFSFSIEQPYTRPLPADGLVFFMGPTKSKPAQGYGYLGVFNNSKQDNSYQTLAVEFDTFSNPWDPPQVPHIGIDVNSIRSIKTQPFQLDNGQVANVVIKYDAPSKILHVVLVYPSSGAIYTIAEIVDVKQVLPDWVDVGLSGATGAQRDAAETHDVYSWSFQASLPE",glycan array binding signal (z-score),[1],-0.125
same,glycan array binding signal (z-score),[2],-0.309
same,glycan array binding signal (z-score),[3],0.542
same,glycan array binding signal (z-score),[4],-0.123
same,glycan array binding signal (z-score),[5],-0.485
same,glycan array binding signal (z-score),[6],-0.455
same,glycan array binding signal (z-score),[7],-0.399
same,glycan array binding signal (z-score),[8],-0.226
same,glycan array binding signal (z-score),[9],-0.517
same,glycan array binding signal (z-score),[10],10.5
same,glycan array binding signal (z-score),[11],-0.325
same,glycan array binding signal (z-score),[12],-0.491
same,glycan array binding signal (z-score),[13],-0.234
same,glycan array binding signal (z-score),[14],3.88
same,glycan array binding signal (z-score),[15],0.699
same,glycan array binding signal (z-score),[16],4.58
same,glycan array binding signal (z-score),[17],1.81
same,glycan array binding signal (z-score),[18],4.2
same,glycan array binding signal (z-score),[19],4.88
same,glycan array binding signal (z-score),[20],5.59
same,glycan array binding signal (z-score),[21],5.39
same,glycan array binding signal (z-score),GalNAc(a1-3)GalNAc,-0.186
same,glycan array binding signal (z-score),GalNAc(b1-3)Gal,-0.272
same,glycan array binding signal (z-score),GalNAc3S(b1-4)GlcNAc3S,-0.509
same,glycan array binding signal (z-score),Glc(a1-4)Glc,-0.148
same,glycan array binding signal (z-score),[22],3.72
same,glycan array binding signal (z-score),[23],3.4
same,glycan array binding signal (z-score),[24],0.151
same,glycan array binding signal (z-score),[25],-0.412
same,glycan array binding signal (z-score),GlcNAc(b1-3)GalNAc,-0.366
same,glycan array binding signal (z-score),[26],-0.277
same,glycan array binding signal (z-score),[27],-0.228
same,glycan array binding signal (z-score),[28],-0.243
same,glycan array binding signal (z-score),Man(a1-2)Man(a1-3)Man,-0.285
same,glycan array binding signal (z-score),[29],-0.091
same,glycan array binding signal (z-score),[30],1.29
same,glycan array binding signal (z-score),[31],-0.177
same,glycan array binding signal (z-score),[32],-0.269
same,glycan array binding signal (z-score),[33],7.35
same,glycan array binding signal (z-score),[34],-0.407
same,glycan array binding signal (z-score),[35],0.567
same,glycan array binding signal (z-score),Neu5Ac(a2-6)Gal,-0.208
same,glycan array binding signal (z-score),[36],-0.578
same,glycan array binding signal (z-score),[37],5.2
same,glycan array binding signal (z-score),[38],0.104
same,glycan array binding signal (z-score),[39],-0.352
same,glycan array binding signal (z-score),[40],0.194
same,glycan array binding signal (z-score),[41],-0.088
same,glycan array binding signal (z-score),[42],-0.327
